SNCA expr inh – inhibitors of alpha-synuclein (SNCA) gene expression | 140,000 tested, 0.17% active | HEK-293 SNCA-luciferase knock-in, luminescence, 24 h | Potency, µM (titrated, usually from 57.2 µM), without a hit: at the top dose activity change, negative = inhibition, most hits filed as inhibitors | AID 1671194;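 note: potency is the fitted concentration of half-maximal effect; plate controls were DMSO cells for no effect and cell-free wells for full effect; nearly all actives have a fitted effect of over 45% in size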
IP6K1 inhibitor – inhibitors of human IP6K1 | AID 1645851 | 140,000 tested, 0.81% active | IP6K1 kinase, ADP-Glo luminescence, 2 h; active compounds read low | activity change, % (series mostly up to about 58 µM); in the data active = activity change below about -25%; note: % is set by controls: 0 for no effect and ±100 for the full control effect
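ADP-Glo luminescence measures ADP made by human IP6K1 during a 2 h RT reaction with ATP/IP6 (mix at 1.3 mM/130 uM); top library doses 57.5 and 19.1 uM final.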
HEK293 viab – cell viability loss counter-screen. HEK-293-SNCA-luc viability, GF-AFC fluorescence, 24 h. Potency, µM (titrated, usually from 57.1 µM), inactives show at the top dose activity change, negative = cytotoxicity, most hits filed as cytotoxic. 150,000 tested, 0.12% active;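 note: potency is the fitted concentration of half-maximal effect; 0% = DMSO-treated cells and -100% = medium-only wells without cells; nearly all actives have a fitted effect of over 30% in size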
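Cytotoxicity counterscreen: after 24 h compound treatment of genome-edited SNCA-luciferase HEK-293 cells, live-cell protease substrate GF-AFC read by fluorescence after 30 min; activity scaled between DMSO (0%) and medium-only (-100%), curves Hill-fitted.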
KDM5B inh – KDM5B demethylase inhibition; Q9UGL1; KDM5B demethylase, FDH-coupled NADH fluorescence (FDH is formaldehyde dehydrogenase); Potency, µM (series often up to 57.7 µM), most hits filed as inhibitors; 220,000 tested, 2.6% active; AID 1347165; note: potency is the fitted concentration of half-maximal effect; 0% is about no effect; nearly all actives have a fitted effect of over 70% in size
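Coupled FDH/NAD⁺ fluorescence readout. KDM5BΔAP 200 nM final; compound titration, 10 min RT preincubation; substrate mix 12.5 µM H3K4me3, 25 µM 2-OG, 50 µM Fe(II), 100 µM ascorbate, 0.25 mM NAD⁺, 0.25 U/mL FDH; ΔRFU over 30 min.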
An asterisk follows results filed as active; i = inactive; u = inconclusive; x = no result given; ! = a repeat was not active; [ ] = another dose, or the depositor's remark. Shown are actives, neighbours in structure and some others; about 3% of the full set was active somewhere. Unless noted, calls come from the whole dose curve; as a rule, active = well fitted curve in the direction sought with a large enough effect; inconclusive = small, poorly fitted or top-dose-only effect, or another doubt; inactive = no such curve, though single readings can be large; an effect the other way counts as inactive or inconclusive.

SMILES	SNCA expr inh	IP6K1 inhibitor	HEK293 viab	KDM5B inh
COc1cccc(-c2nc(-c3c(C)noc3C)cc3c2cc(C)n3C)c1OC	120%[87.6 µM]	-4	4%[87.6 µM]	35µM*
COc1ccccc1-c1cc(C(=O)NCc2cccnc2)nn2cccc12	-2%	-9	2%	i
COc1ccc(-c2nc3c(c(=O)[nH]2)CCN(C(=O)COc2ccccc2C)C3)cc1	0%	2	-13%	25µM*
CC1(CNc2ccccc2)COc2ccc(C(=O)NCc3ccc(F)cc3)cc2N1 (stereo not given)	-28%[87.6 µM]	3	u	32µM*
O=c1cc(N2CCOCC2)oc2c(Nc3ccccc3)nccc12	21%[87.6 µM]	-8	5%[87.6 µM]	i
CC(C)CC(=O)NCC(=O)N1CCN(c2ccccn2)CC1	34%	11	1%	25µM*
COCCCNC(=O)c1ccc2c(c1)n(Cc1ccccc1)c(=O)c1ccnn12	-2%	1	-14%	u
O=C(NCc1nnc2ccc(-c3ccc(F)cc3)nn12)c1ccoc1	-16%	16	-5%	u
O=C(O)Cn1ccc2cc(OCCc3cccc(-c4cncnc4)c3)cnc21	-6%[87.6 µM]	-17	3%[87.6 µM]	28µM*
O=C(O)c1ccnc(-c2ccnc(NCCc3noc(C4CCC4)n3)n2)c1	10%	28	-1%	28µM*
Cc1ccc(Nc2ccnc(N3CCN(C(=O)Cc4ccc(F)cc4)CC3)n2)cc1	7%	-16	-6%	x
O=C(Cc1cccc(Cl)c1)N1CCCC(C(=O)N2CCCC(c3nc4ccncc4[nH]3)C2)C1 (stereo not given)	13%	13	-3%	x
COCCNC(=O)C(NC(=O)c1ccccc1)C1CCN(C(=O)C2CC2)CC1 (stereo not given)	35%	13	5%	18µM*
CCC(=O)NCC(c1ccc(Cl)cc1)N1CCN(C)CC1 (stereo not given)	x	x	x	i
CNC(=O)NCc1cccc(OC)c1	x	x	x	i
O=C(CSc1nnc(N2CCOCC2)n1-c1cccc(F)c1)NCC(=O)Nc1ccc(F)cc1	x	x	x	i
Cc1ccc(-c2cc3c(=O)n(CCNC(=O)c4ccc(Cl)cc4)ccn3n2)c(C)c1	6%	1	-4%	i
O=C(Cc1ccccn1)NC1CCN(Cc2cccc(-c3ccc(F)c(F)c3)c2)CC1	4%	16	5%	x
Cc1ccc(OCCC2CCN(C(=O)c3ccsc3)C2)cc1 (stereo not given)	8%	23	2%	i
NCc1cccc(-c2cc(C(F)(F)F)ccc2Cl)c1	-4%	-7	-14%	89µM*
CC(C)c1ccc(CC(=O)N2CCCc3ncc(C(=O)Nc4cccc(C(F)(F)F)c4)cc32)cc1	-17%	7	-25%	25µM*
COc1ccc(-c2ccnc3nc(CC(C)C)nn23)cc1OC	27%	2	-1%	28µM*
CC(C)NC(=O)Nc1cccc(-c2noc(-c3cccs3)n2)c1	x	x	x	i
COc1cccc(-c2cc3c(ccn3CC3CCN(C)CC3)c(N3CCOCC3)n2)c1	u	-4	-28%[87.6 µM]	i
CCn1c(=O)c2ccnn2c2ccc(C(=O)NCCc3cccnc3)cc21	-7%	2	2%	32µM*
SMILES	SNCA expr inh	IP6K1 inhibitor	HEK293 viab	KDM5B inh
CCn1ncc(CN2CCCC(C(=O)N3CCN(c4ccccn4)CC3)CCNC(=O)CC2)c1C (stereo not given)	5%	0	2%	25µM*
O=C(Nc1cc2cccc([N+](=O)[O-])c2oc1=O)c1ccc(F)cc1	x	x	x	i
CCOC(=O)[C@@H]1CN(C(=O)c2cc3ccccc3s2)[C@H]2c3cccc(F)c3O[C@@H]12	x	6	x	x
C=CCN(Cc1nc(-c2ccccc2)no1)C(=O)c1ccoc1C	x	x	x	i
CC(C)CNC(=O)c1ccc(-c2nnc3ccc(NC(=O)C4CC4)cn23)cc1	u	-12	-2%	14µM*
Fc1ccc(-c2ccc3ncc(Nc4ccnc(N5CCOCC5)c4)n3n2)cc1	-19%[87.6 µM]	-12	u	i
COc1ccc(-c2ncc3c(n2)OCCN(Cc2ccccc2)C3=O)cc1	85%[87.6 µM]	-13	-9%[87.6 µM]	i
Cc1cc(-c2cc3c(cn2)CN(CC2CCOCC2)CCN3)ccn1	56%[87.6 µM]	-1	5%[87.6 µM]	35µM*
CN1CCN(Cc2ccc(NC(=O)Nc3ccc(Oc4cc(NC(=O)C5CC5)ncn4)cc3)cc2C(F)(F)F)CC1	0.48µM*	-5	u	x
CC(C)(C)C(=O)N1CCCN(c2nc3ncccc3o2)CC1	-6%[87.6 µM]	-10	9%[87.6 µM]	35µM*
CC1(C)OC2=C(C(=O)c3ccccc3C2=O)[C@H](NCc2ccccc2)[C@H]1O	12µM*	x	14µM*	x
COc1ccc(-c2cnc3[nH]cc(CC(=O)N4CCN(c5ccccn5)CC4)c3c2)cc1	39%[87.6 µM]	-9	-22%[87.6 µM]	28µM*
CC1(COc2ccc3[nH]ccc3c2)COc2ccc(C(=O)NCc3cccs3)cc2N1 (stereo not given)	u	-11	-2%[87.6 µM]	40µM*
O=C(NCCOc1ccccc1)c1nc2c(o1)CCN(Cc1ccc3[nH]ccc3c1)CC2	18%[87.6 µM]	3	-3%[87.6 µM]	40µM*
CC(C)CNC(=O)CSc1nnc(-c2nn(Cc3ccccc3)c(=O)c3ccccc23)o1	x	x	x	i
Cc1ccc(CNC(=O)N2CCc3c(nc4cc(-c5ccccc5Cl)[nH]n4c3=O)C2)cc1	u	23	6%	u
Cc1ccc(C2=NC3(CCN(C(=O)c4cccc5[nH]ccc45)CC3)ON2)cc1	36%	-3	-22%	32µM*
COc1ccc(-c2cc3c(=O)n(CCNC(=O)c4ccoc4)ccn3n2)cc1	6%	0	-13%	20µM*
NCc1cccc(-c2cccc(Cl)c2)c1	22%[87.6 µM]	-6	0%[87.6 µM]	i
COc1ccc(C(=O)N2CCC3(C2)C(=O)N(Cc2ccccc2)c2ccccc23)cc1 (stereo not given)	u	-7	11µM*	i
O=C(c1ccccc1Cl)[C@@H]1[C@@H]2CCCN2[C@]2(C(=O)Nc3ccccc32)[C@@]12C(=O)Nc1ccccc12	x	x	x	i
COc1ccc(CCNC(=O)c2cc3n(n2)CC(c2ccc4c(c2)OCO4)OC3)cc1OC (stereo not given)	-6%	-8	u	28µM*
Cc1nc(C)c(CCC(=O)Nc2cc(Cl)ccc2F)c(=O)[nH]1	x	x	x	i
O=C(NCc1cccc(C(F)(F)F)c1)c1ccc2nccn2c1	-14%[87.6 µM]	-12	9%[87.6 µM]	35µM*
CC(C)NC(=O)c1nc(-c2cccc(C(F)(F)F)c2)c2cnccn12	-5%	0	9%	32µM*
SMILES	SNCA expr inh	IP6K1 inhibitor	HEK293 viab	KDM5B inh
O=C(NCC1CCCCC1)C1(CCO)CCN(c2ncccn2)C1 (stereo not given)	16%	-10	-1%	32µM*
COc1ccc(-c2nn(-c3ccc(F)cc3)c(OC(C)=O)c2-c2ccc(NC(C)=O)cc2)cc1OC	19%	29	-12%	20µM*
Cc1ccccc1-c1[nH]nc2ncc(-c3ccsc3)nc12	-33%[87.6 µM]	21	-23%[87.6 µM]	32µM*
S=C(Cc1nc(-c2ccc(C3CCCCC3)cc2)cs1)N1CCOCC1	x	x	x	i
Cc1cc(C)c(CNC(=O)c2cc(-c3ccc(CO)cc3)cc3c2OCCN3C)c(=O)[nH]1	0%[87.6 µM]	-2	-17%[87.6 µM]	32µM*
C#CCNC(=O)c1nc(-c2cccc(C(F)(F)F)c2)c2ccccn12	0%[87.6 µM]	-8	-24%[87.6 µM]	i
